Active and inactive are the calls of the source.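 Rule for the calls, unless noted: active = fluorescence slope after compound addition differing from the mean of all screened samples at 99.7% confidence, in either direction; inactive = the rest.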
Experiments:
[1] = inhibitors of TNFa-induced NFkB p65 translocation, primary screen, imaging, HUVEC, MLSMR starter and 10KST1 sets (AID 438;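 active = inhibition above 20% together with a positive visual image hit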;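 note: compound added about 3h40 before a 20 min TNFalpha stimulation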;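 for inhibition: signal is the nuclear over cytoplasmic p65 intensity ratio per well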); settings: HUVEC TNFa-induced p65 nuclear translocation; cell count: measured here: nuclei count (cytotoxicity indicator), at 2.08 µM; inhibition: at 2 µM, stronger effect = higher value, 0% TNFa-plus-vehicle, 100% no-TNFa wells
[2] = reduction of polyQ htt aggregates in cells – imaging, exon1htt(103Q)mCFP cells, high-content imaging, primary screen (AID 483;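 active = visual image review flags a hit and inhibition of aggregation exceeds 20%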;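 note: compound exposure lasted 3 days before fixation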;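 for nuclei count: percent of the per-plate median nuclei count of sample wells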); settings: exon1htt(103Q)mCFP cell line, aggregate imaging, at 2 µM; inhibition of aggregation: stronger effect = higher value; nuclei count: measured here: cell count, toxicity
[3] = endothelial E-selectin expression blockers – imaging, HUVEC, immunofluorescence, MLSMR starter and 10KST1 sets, primary screen (AID 487;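 active = visually confirmed hit in the image check and inhibition above 20%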;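 for inhibition: signal is fraction of cell area covered by stained E-selectin grains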;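 for nuclei count: 100% = median nuclei count of all wells on the same plate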); settings: HUVEC TNFalpha-induced E-selectin immunofluorescence imaging, at 2 µM; inhibition: stronger effect = higher value; nuclei count: measured here: cell number, toxicity
[4] = target: Voltage-gated potassium channel subunit beta-2 (Rattus norvegicus) (UniProt P62483); experiment: inhibitors of rat Kvbeta2 reductase activity – biochemical, NADPH fluorescence, primary screen (AID 622;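 active = fluorescence slope higher than the sample average by over 3 SD, cut at about -0.22 in these data, passing the limit was not always enough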;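 note: slope of raw intensity against log time taken from 70 to 1610 s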); settings: recombinant KvBeta, 4-cyanobenzaldehyde reduction, at 10 µM, stronger effect = higher value
Sequence of Voltage-gated potassium channel subunit beta-2 (Rattus norvegicus) (P62483 whole entry, looked up): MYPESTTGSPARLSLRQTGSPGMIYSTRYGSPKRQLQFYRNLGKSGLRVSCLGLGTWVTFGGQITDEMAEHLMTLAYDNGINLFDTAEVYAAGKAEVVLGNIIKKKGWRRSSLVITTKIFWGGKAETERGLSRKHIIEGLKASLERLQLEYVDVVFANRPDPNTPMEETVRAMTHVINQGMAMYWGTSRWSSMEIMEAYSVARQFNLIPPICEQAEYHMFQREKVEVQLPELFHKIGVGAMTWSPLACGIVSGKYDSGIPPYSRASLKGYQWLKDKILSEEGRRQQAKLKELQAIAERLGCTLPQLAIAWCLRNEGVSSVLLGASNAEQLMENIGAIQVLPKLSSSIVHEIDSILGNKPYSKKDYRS

[5] = target: Voltage-gated potassium channel subunit beta-2 (Rattus norvegicus) (UniProt P62483); experiment: enhancers of rat Kvbeta2 NADPH turnover – biochemical, NADPH fluorescence, primary screen (AID 623;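 active = NADPH fluorescence slope more negative than the mean of all samples by about 3 SD, 99.7% confidence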;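 note: fluorescence intensity change per second fitted from 20 to 320 s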); settings: Recombinant KvBeta, NADPH fluorescence decrease slope, 10 min; at 10 µM; stronger effect = lower value
[6] = target: Alpha-2C adrenergic receptor (Homo sapiens) (UniProt P18825); experiment: compounds altering alpha2C-coupled GIRK flux – cell-based, HEK293 alpha2C/GIRK1/2, thallium flux, primary screen (AID 624); settings: thallium flux BTC fluorescence, at 10 µM, actives lie on both sides;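 note: slope of fluorescence ratio to pre-addition baseline per second over 15 to 24 s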
Sequence of Alpha-2C adrenergic receptor (Homo sapiens) (P18825 whole entry, looked up): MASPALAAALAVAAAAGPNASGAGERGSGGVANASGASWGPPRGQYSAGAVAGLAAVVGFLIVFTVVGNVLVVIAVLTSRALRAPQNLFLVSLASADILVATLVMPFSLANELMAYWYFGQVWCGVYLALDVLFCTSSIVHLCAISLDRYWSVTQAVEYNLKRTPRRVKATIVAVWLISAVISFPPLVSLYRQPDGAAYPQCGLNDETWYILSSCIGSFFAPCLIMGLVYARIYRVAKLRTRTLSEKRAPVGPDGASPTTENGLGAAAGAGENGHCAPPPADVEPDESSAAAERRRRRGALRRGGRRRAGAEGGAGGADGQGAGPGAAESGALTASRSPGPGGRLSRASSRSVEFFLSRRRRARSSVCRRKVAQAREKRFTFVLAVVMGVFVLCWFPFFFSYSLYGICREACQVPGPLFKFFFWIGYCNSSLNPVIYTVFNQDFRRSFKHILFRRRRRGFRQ

[7] = blockers of RIG-like receptor reporter activation – cell-based, Sendai virus stimulus, luciferase, 10K MLSCN set, TLR/RLR signaling modifier project, primary screen (AID 602276;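 active = inhibition at or above 50% at 10 µM; inactive = inhibition below 50%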;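 note: firefly luciferase from ISG56 promoter only with Renilla not read in this screen; 0% = Sendai virus plus DMSO and 100% = medium plus DMSO without virus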); settings: HEK293 RL24 IRF3 luciferase reporter, at 10 µM, stronger effect = higher value
[8] = TLR3 IRF3 reporter activation blockers – cell-based, poly I:C stimulus, luciferase, 10K MLSCN set, primary screen (AID 602277;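 active = inhibition of the reporter signal at or above 50%; inactive = inhibition below 50%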); settings: HEK293-TLR3 RL24 IRF3 luciferase reporter, at 10 µM, stronger effect = higher value

| Structure (SMILES) | cell count [1] | inhibition [1] | inhibition of aggregation [2] | nuclei count [2] [%] | inhibition [3] | nuclei count [3] [%] | fluorescence slope [4] | NADPH fluorescence slope [5] | slope [6] | inhibition [7] | inhibition [8] |
| --- | --- | --- | --- | --- | --- | --- | --- | --- | --- | --- | --- |
| COc1ccc(OC)c(C(=O)CSc2nnc(-c3ccc(OC)c(OC)c3)o2)c1 | 399 | 1% (inactive) | 44.4% (active) | 15.1 | -114% (inactive) | 181 | -0.458 (inactive) | 3.9e-05 (inactive) | 0.00796 (inactive) | 12% (inactive) | 21.8% (inactive) |
| CCC(C)(C(=O)NC1CCCCC1)N(Cc1ccco1)C(=O)c1cnccn1 (stereo not drawn) | 471 | 0.3% (inactive) | 16.1% (inactive) | 89.9 | -23.4% (inactive) | 110 | -0.376 (inactive) | -4.2e-05 (inactive) | 0.00684 (inactive) | 10.7% (inactive) | 27.6% (inactive) |
| CC1CCc2nn(CC(=O)NCCN3CCOCC3)cc2C1 (stereo not drawn) | 605 | 4% (inactive) | -0.2% (inactive) | 94.5 | 42.1% (inactive) | 97 | -0.612 (inactive) | 5.1e-06 (inactive) | 0.00648 (inactive) | 7.91% (inactive) | 24.3% (inactive) |
| C=CCSc1nc(N)c2c(C)c(C)sc2n1 | 419 | 3% (inactive) | 29.2% (inactive) | 91.8 | -20.5% (inactive) | 101 | -0.404 (inactive) | 1.5e-05 (inactive) | 0.000164 (inactive) | -7.96% (inactive) | -46.7% (inactive) |
| CCCc1nnc2n1N=C(c1ccc(-c3cc(Cl)ccc3Cl)o1)CS2 | 248 | 6.2% (inactive) | 4.8% (inactive) | 100 | 17.1% (inactive) | 89 | -0.447 (inactive) | -5.1e-05 (inactive) | 0.00311 (inactive) | 8.08% (inactive) | 29.1% (inactive) |
| CCOC(=O)N1CCC(NC(=O)CS(=O)(=O)Cc2nc(-c3ccccc3C)oc2C)CC1 | 699 | -7.5% (inactive) | 2.1% (inactive) | 96.6 | -66.8% (inactive) | 119 | -0.513 (inactive) | -2.7e-05 (inactive) | 0.00671 (inactive) | 9.06% (inactive) | -5.43% (inactive) |
| CCCCCCC1/C(=N/O)CCC1C(=O)OC (stereo not drawn) | 656 | -7.7% (inactive) | 7.3% (inactive) | 91.2 | -54.1% (inactive) | 127 | -0.614 (inactive) | -8.9e-06 (inactive) | 0.00642 (inactive) | 0.917% (inactive) | 10.1% (inactive) |
| CCOC(=O)C(CC)n1nc(C)n2c(cc3sccc32)c1=O (stereo not drawn) | 526 | 7.7% (inactive) | 14.3% (inactive) | 110 | -25.8% (inactive) | 122 | -0.567 (inactive) | -3.4e-05 (inactive) | 0.0065 (inactive) | 10.8% (inactive) | 19.7% (inactive) |
| CCn1cc(C2=NCC(C)O2)c2ccccc21 (stereo not drawn) | 487 | 5% (inactive) | -14% (inactive) | 83.2 | -128% (inactive) | 102 | -0.595 (inactive) | -9.7e-06 (inactive) | 0.00619 (inactive) | 12.7% (inactive) | 25.5% (inactive) |
| CCOC(=O)c1oc2ccccc2c1CSc1nnnn1-c1ccc(C)cc1 | 371 | -3.4% (inactive) | 8.2% (inactive) | 88.1 | -60.7% (inactive) | 106 | -0.613 (inactive) | -2.5e-05 (inactive) | 0.00768 (inactive) | -16.8% (inactive) | 1.2% (inactive) |
| COc1cccc(NC(=O)N2CCCC2C(=O)NC(C)C)c1 (stereo not drawn) | 436 | 1.5% (inactive) | -4.5% (inactive) | 121 | -49.5% (inactive) | 114 | -0.601 (inactive) | -2.2e-05 (inactive) | 0.00309 (inactive) | 10.9% (inactive) | 13.7% (inactive) |
| Cn1c(=O)c2ncn(CC(=O)NCCOc3ccc(C(C)(C)C)cc3)c2n(C)c1=O | 762 | 2.2% (inactive) | -9.8% (inactive) | 103 | -15.3% (inactive) | 106 | -0.582 (inactive) | -3.7e-05 (inactive) | 0.00671 (inactive) | -12.6% (inactive) | -14.5% (inactive) |
| CCc1nnc(NC(=O)COC(=O)CN2C(=O)c3ccccc3C2=O)s1 | 375 | 4.7% (inactive) | 7.1% (inactive) | 91.2 | 4.5% (inactive) | 84.7 | -0.53 (inactive) | -4.4e-05 (inactive) | 0.00636 (inactive) | -1.09% (inactive) | 12.5% (inactive) |
| CCOc1ccccc1NC(=O)CCSc1nc2n[nH]c(C)c2c(=N)n1-c1ccccc1Cl | 621 | -10.2% (inactive) | -22.3% (inactive) | 77.9 | 30.1% (inactive) | 62.2 | -0.417 (inactive) | -4.1e-05 (inactive) | 0.00336 (inactive) | 3.64% (inactive) | 5.23% (inactive) |
| O=C(/C=N/O)NCc1ccncc1 | 420 | 1.2% (inactive) | 0.7% (inactive) | 98.3 | 28.2% (inactive) | 88 | -0.606 (inactive) | -2.2e-05 (inactive) | 0.00648 (inactive) | 8.28% (inactive) | 11.3% (inactive) |
| Cc1cc(C)n(-c2nc(C)nc3sc4c(c23)CCC(C)C4)n1 (stereo not drawn) | 564 | -8.4% (inactive) | -2% (inactive) | 93.8 | -88% (inactive) | 121 | -0.465 (inactive) | 5.5e-06 (inactive) | 0.00248 (inactive) | -1.01% (inactive) | 32.1% (inactive) |
| Cc1ccc(CCNC(=O)C2CCCN2S(=O)(=O)c2ccc3c(c2)CCC(=O)N3)cc1 (stereo not drawn) | 702 | -4.8% (inactive) | -29.3% (inactive) | 102 | -35% (inactive) | 121 | -0.547 (inactive) | -1e-05 (inactive) | 0.0066 (inactive) | -15.7% (inactive) | 0.529% (inactive) |
| Cc1cc(NS(=O)(=O)c2ccccc2)no1 | 662 | -5.5% (inactive) | -5.5% (inactive) | 97 | -72.8% (inactive) | 122 | -0.56 (inactive) | -5.2e-05 (inactive) | 0.00728 (inactive) | 11.7% (inactive) | 28.5% (inactive) |
| CCCCc1nccn1CCn1ccnc1CCCC | 514 | -5% (inactive) | 53.1% (active) | 75 | -75% (inactive) | 108 | -0.489 (inactive) | 1.9e-05 (inactive) | 0.00472 (inactive) | 26.7% (inactive) | 25.7% (inactive) |
| O=C(NC1CC1)c1cccc(Nc2ccc(-c3ccc4c(c3)OCCO4)nn2)c1 | 336 | -1.6% (inactive) | -55% (inactive) | 106 | -177% (inactive) | 126 | -0.358 (inactive) | -2.6e-05 (inactive) | 0.00455 (inactive) | -75.9% (inactive) | -132% (inactive) |
| COc1cccc(Nc2cc(C)nc3ccccc23)c1 | 259 | 2.1% (inactive) | 11.8% (inactive) | 78.5 | -1% (inactive) | 105 | -0.412 (inactive) | -6.3e-06 (inactive) | 0.00478 (inactive) | -11.6% (inactive) | 99.5% (active) |
| COc1cc(NC(=O)c2cc(CC(C)C)on2)c(OC)cc1Cl | 558 | -6% (inactive) | 13.1% (inactive) | 95.8 | -15.3% (inactive) | 106 | -0.575 (inactive) | 5.1e-07 (inactive) | 0.00662 (inactive) | 10.7% (inactive) | 46.6% (inactive) |
| CCC(C(=O)O)n1c(C(F)(F)F)nc2ccccc21 (stereo not drawn) | 717 | -29.6% (inactive) | 4.1% (inactive) | 103 | -6.3% (inactive) | 108 | -0.558 (inactive) | -2.1e-05 (inactive) | 0.00512 (inactive) | 7.44% (inactive) | 14.4% (inactive) |
| O=C(O)c1cc2c(s1)CCCC2 | 473 | 6.3% (inactive) | 8.1% (inactive) | 100 | 15.7% (inactive) | 111 | -0.383 (inactive) | -2.9e-06 (inactive) | 0.00578 (inactive) | 4.53% (inactive) | 8.58% (inactive) |
| CCOC(=O)c1c(C)[nH]c(C(=O)CSc2nc3ccccc3o2)c1C | 479 | 10.6% (inactive) | -23.1% (inactive) | 107 | 28.7% (inactive) | 94.5 | -0.3 (inactive) | 1.8e-05 (inactive) | 0.00682 (inactive) | -1.31% (inactive) | 0.358% (inactive) |
| CCOC(=O)Cc1nnc2c(Nc3ccc(C)cc3)nc3nonc3n12 | 352 | 1% (inactive) | 15% (inactive) | 87.3 | 6.7% (inactive) | 83 | -0.612 (inactive) | -1.4e-05 (inactive) | 0.00447 (inactive) | 23.5% (inactive) | 34.9% (inactive) |
| CCN(c1ccc2c(c1)OCO2)S(=O)(=O)c1cc(Br)cc2c1N(C(=O)C1CC1)CC2 | 341 | -14.4% (inactive) | 1.3% (inactive) | 99.8 | -9% (inactive) | 147 | -0.525 (inactive) | -0.000116 (inactive) | 0.00411 (inactive) | 11.9% (inactive) | 21.6% (inactive) |
| CC(=O)N(C)C1(c2nnnn2CCOC(=O)Nc2cccc3ccccc23)CCCC1 | 600 | -8.2% (inactive) | 31.6% (inactive) | 98.9 | -99.1% (inactive) | 105 | -0.61 (inactive) | -5.7e-05 (inactive) | 0.00458 (inactive) | 13% (inactive) | 21.8% (inactive) |
